Measured values published in PubChem BioAssay AID1117282 (The Scripps Research Institute Molecular Screening Center, 2014).
The list shows a part of the results. Values without a mark were called inactive.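 The calls were made as follows: active = mean inhibition across replicates above a set limit taken from the earlier primary screen (cut at about 11% in these data); inactive = the rest.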

Molecular target: RNA-editing ligase 1, mitochondrial (Trypanosoma brucei brucei) (UniProt P86926)
Test: T. brucei editing ligase REL1 blockade – biochemical, FRET fluorescence, triplicate, confirmation (AID 1117282);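 also: 0% = REL1 with substrate and DMSO and 100% = REL1 plus control inhibitor NSC42067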
Conditions: TbREL1 RNA ligation, at 9.66 µM, active compounds read high

Chain of RNA-editing ligase 1, mitochondrial (Trypanosoma brucei brucei) (P86926 whole entry, looked up): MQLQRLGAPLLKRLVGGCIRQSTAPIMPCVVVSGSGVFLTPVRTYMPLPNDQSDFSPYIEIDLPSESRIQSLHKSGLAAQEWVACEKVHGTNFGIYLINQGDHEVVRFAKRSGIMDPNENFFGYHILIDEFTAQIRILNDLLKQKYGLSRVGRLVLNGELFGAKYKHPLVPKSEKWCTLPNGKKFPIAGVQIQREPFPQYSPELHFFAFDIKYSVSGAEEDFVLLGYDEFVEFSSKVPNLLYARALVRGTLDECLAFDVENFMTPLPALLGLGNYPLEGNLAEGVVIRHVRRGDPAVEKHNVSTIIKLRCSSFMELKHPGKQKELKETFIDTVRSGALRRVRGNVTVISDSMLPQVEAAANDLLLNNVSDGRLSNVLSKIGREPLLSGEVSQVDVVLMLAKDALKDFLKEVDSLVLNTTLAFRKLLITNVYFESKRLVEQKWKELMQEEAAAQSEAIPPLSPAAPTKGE

| SMILES | inhibition |
| --- | --- |
| CC1CCCCN1Cc1cccnc1 (stereo not drawn) | 5.17% |
| O=c1[nH]c2ccccc2n1C1CCN(C(c2ccccc2)c2nnnn2Cc2ccccc2)CC1 (stereo not drawn) | 1.44% |
| CN1CCN(c2cc(N3CCNCC3)ccc2[N+](=O)[O-])CC1 | 9.79% |
